Data: PubChem BioAssay AID1159580 (chemical genetic matrix, 2015)
Screen size: about 5,500 compounds; about 2,000 (36%) were called active. About 18% were inconclusive and are not listed. Cut-off read from the data, not from the text of the source: active = normalized growth mostly below about 0.91 (no sharp cut-off); inconclusive = no clear call, values can overlap the other calls; inactive = mostly above about 0.92. This is one part of the list.

Test: chemical genetic growth profiling, strain panel (AID 1159580);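 note: tested at 20 µM; growth read once vehicle control cultures reached saturation at 30 °C; 1 = growth at the plate median or of vehicle wells; lower values mean less growth of the strain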
Conditions: S. cerevisiae deletion strains, growth OD
[1] = locus YAL013W, strain DEP1, stronger effect = lower value
[2] = locus YAL040C, strain CLN3, stronger effect = lower value
[3] = locus YCL061C, strain MRC1 (second series), stronger effect = lower value
[4] = locus YDR363W, strain ESC2, stronger effect = lower value
[5] = locus YER002W, strain NOP16, stronger effect = lower value
[6] = locus YJR075W, strain HOC1, stronger effect = lower value
[7] = locus YNL153C, strain GIM3, stronger effect = lower value
[8] = locus YNL175C, strain NOP13, stronger effect = lower value
[9] = locus YNL197C, strain WHI3, stronger effect = lower value
[10] = locus YNL224C, strain SQS1, stronger effect = lower value
[11] = locus YNL322C, strain KRE1, stronger effect = lower value
[12] = locus YOR083W, strain WHI5 (second series), stronger effect = lower value
[13] = locus YPL055C, strain LGE1, stronger effect = lower value
[14] = locus YMR263W, strain SAP30, stronger effect = lower value
[15] = locus YNL128W, strain TEP1, stronger effect = lower value

Measured: normalized growth

N[C@H]1CONC1=O
inactive: [1] 1.01 | [2] 1.08 | [3] 0.995 | [4] 0.995 | [5] 0.988 | [6] 1.02 | [7] 0.955 | [8] 0.986 | [9] 1.02 | [10] 0.994 | [11] 1.01 | [12] 0.993 | [13] 0.992

NCCC(=O)NCCc1cnc[nH]1
inactive: [1] 1 | [2] 0.98 | [3] 0.997 | [5] 0.993 | locus YGR078C, strain PAC10, stronger effect = lower value 1.01 | [14] 1 | [15] 1.01 | [8] 0.966 | [9] 0.984 | [10] 0.998 | [12] 1 | locus YPL241C, strain CIN2, stronger effect = lower value 1.01

N=C(N)SCCc1cnc[nH]1
inactive: [2] 0.985 | [3] 0.988 | [4] 1.01 | [5] 1.02 | [6] 0.998 | [14] 0.979 | [15] 0.995 | [7] 0.972 | [8] 0.992 | [9] 0.98 | [10] 0.991 | [11] 0.979 | [12] 0.988 | [13] 1
